HPGD block = qHTS Assay for Inhibitors of HPGD (15-Hydroxyprostaglandin Dehydrogenase). purified HPGD, NADH fluorescence kinetic, PGE2 substrate. actives 4.3% (n = 150,000). 15-hydroxyprostaglandin dehydrogenase [NAD(+)] (Homo sapiens), P15428. Potency, µM, inactives show top-dose activity change, negative = inhibition, hits mostly inhibitors; active means well fitted inhibition curve with a large enough effect, not every such curve was filed as active; inconclusive means small, poorly fitted or top-dose-only effect, or another doubt; inactive means no such curve, though single readings can be large or run the other way
Target sequence (P15428 whole entry, looked up): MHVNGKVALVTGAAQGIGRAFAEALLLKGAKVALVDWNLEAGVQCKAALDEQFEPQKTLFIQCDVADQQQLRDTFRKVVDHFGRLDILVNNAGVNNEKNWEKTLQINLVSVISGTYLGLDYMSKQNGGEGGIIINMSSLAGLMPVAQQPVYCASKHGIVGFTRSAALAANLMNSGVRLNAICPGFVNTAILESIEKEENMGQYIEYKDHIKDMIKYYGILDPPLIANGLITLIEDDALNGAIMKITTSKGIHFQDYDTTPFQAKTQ
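NADH formation kinetics: reaction with 30 uM PGE2 and 1 mM NAD+ (final), 20 nM enzyme, Tris-HCl pH 8 with Tween 20, after 15 min compound preincubation at room temperature. Fluorescence change, last versus first of five reads.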
Luc counter = Counterscreen for Luciferase (Kinase-Glo TM) Inhibition; AID 1379, 2008; actives 0.28% (n = 200,000); Kinase-Glo luciferase, ATP luminescence, 8 min; Potency, µM (highest dose often 38.3 µM), for inactives: at the top dose activity change, negative = inhibition, hits mostly inhibitors; Luciferin 4-monooxygenase (Photuris pensylvanica), Q27757; further: nearly all actives have a fitted effect of over 60% in size
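Kinase-Glo luciferase light output from ATP and luciferin was measured with 10 uM ATP, within the enzyme's linear range. Buffer: 50 mM imidazole pH 7.2, 50 mM KCl, 7 mM MgCl2, 0.01% Tween 20, 0.05% BSA; luminescence read after 8 min at ambient temperature.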
ALDH1A1 inh = qHTS Assay for Inhibitors of Aldehyde Dehydrogenase 1 (ALDH1A1) | Aldehyde dehydrogenase 1A1 (Homo sapiens), P00352 | Purified ALDH1A1, NADH fluorescence, propionaldehyde substrate | Potency, µM (top dose mostly 75.3 µM), inactives show top-dose activity, negative = inhibition, hits mostly inhibitors | actives 7.3% (n = 220,000); active means well fitted inhibition curve with a large enough effect, not every such curve was filed as active; inconclusive means small, poorly fitted or top-dose-only effect, or another doubt; inactive means no such curve, though single readings can be large or run the other way;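 further: plate controls were no enzyme wells and a reference inhibitor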
Target sequence (P00352 whole entry, looked up): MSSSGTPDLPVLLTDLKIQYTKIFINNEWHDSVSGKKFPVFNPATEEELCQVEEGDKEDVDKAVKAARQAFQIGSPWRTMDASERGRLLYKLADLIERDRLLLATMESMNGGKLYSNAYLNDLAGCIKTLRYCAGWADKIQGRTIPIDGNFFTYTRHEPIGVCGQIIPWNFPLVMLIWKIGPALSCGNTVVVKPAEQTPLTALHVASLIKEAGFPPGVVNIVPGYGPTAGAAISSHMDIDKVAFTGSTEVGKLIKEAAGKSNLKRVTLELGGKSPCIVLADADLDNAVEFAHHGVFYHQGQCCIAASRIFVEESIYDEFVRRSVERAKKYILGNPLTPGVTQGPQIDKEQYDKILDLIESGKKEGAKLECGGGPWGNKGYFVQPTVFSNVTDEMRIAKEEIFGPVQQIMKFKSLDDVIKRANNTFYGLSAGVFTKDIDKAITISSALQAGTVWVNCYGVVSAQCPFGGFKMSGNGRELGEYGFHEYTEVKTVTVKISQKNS
Lamin A splicing = qHTS Assay for Modulators of Lamin A Splicing | Potency, µM (top dose mostly 46.1 µM), without a hit: at the highest dose ratio change, negative = inhibition, actives largely listed as inhibitors | HeLa LMNA splicing GFP/RFP minigene ratio, 48 h | actives 0.01% (n = 200,000); active means well fitted inhibition curve with a large enough effect in the signal ratio, with a control signal flat, not every such curve was filed as active; inconclusive means small, poorly fitted or top-dose-only effect, or effect the other way, or a change in a side signal; the % refers to the signal ratio
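S3 HeLa stable clones carrying a lamin A-EGFP splicing minigene plus DsRed2 were seeded at 600 cells/well in Opti-MEM with 2% FBS, pin-dosed and incubated 48 h at 37°C. Acumen cytometry (488 nm) gave the GFP/RFP total-intensity ratio.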
IMPase Li inh = qHTS Assay for Identifying the Cell-Membrane Permeable IMPase Inhibitors: Potentiation with Lithium | AID 1457, 2008 | Potency, µM (titrated, usually from 59.4 µM), for inactives: at the highest dose activity, negative = IMPase inhibition, hits mostly inhibitors | CHO-M1 cells, IP1 TR-FRET (IP-One), carbachol + lithium | actives 0.35% (n = 210,000);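 further: IP1 builds up when IMPase is blocked and the TR-FRET signal falls; plate controls were basal vehicle for no effect and high inhibitor control for full effect; nearly all actives have a fitted effect of over 50% in size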
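IP1 accumulation measured by competitive TR-FRET in lysed CHO-M1 cells after 30 min compound exposure at 37C, with a small lithium addition to potentiate weak responses. Hill-equation AC50 from ratio and donor-channel data.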
* marks the source's active call; other numbers are inactive results; u = inconclusive; x = no result given; ! = not active in a repeat; [ ] = another dose, or the depositor's remark. Hits are enriched below; roughly 9% of the tested compounds scored in any of these assays. Unless noted, the call rests on the fitted dose curve; in most records, active means well fitted curve in the direction sought with a large enough effect; inconclusive means small, poorly fitted or top-dose-only effect, or another doubt; inactive means no such curve, though single readings can be large; an effect the other way counts as inactive or inconclusive. Unless noted, on the % scale 0 is the no-effect control and ±100 the full control effect; potency means the concentration at half of the fitted maximal effect.

SMILES | HPGD block | Luc counter | ALDH1A1 inh | Lamin A splicing | IMPase Li inh
COC(=O)c1ccc(CN2C(=O)c3ccccc3S2(=O)=O)cc1 | -9% | -6% | -9% | 6% | -8%[38.3 µM]
Cc1cc(C(=O)CSc2nnnn2C)c(C)n1-c1ccc2c(c1)OCCO2 | 25µM* | -6% | u | u | 42%[38.3 µM]
O=C(N/N=C/C=C/c1ccccc1)NC1CCCCC1 | x | -3% | -3% | x | 5%
C=CC(=O)NC(C)C | -1% | x | 2% | x | -28%
C(=N\Nc1nc(Nc2ccccc2)nc(N2CCCCC2)n1)/c1ccco1 | x | 0% | -6% | 3%[46 µM] | 21%
O=C(c1ccccc1)c1ccc(OCCn2cnc3ccccc3c2=O)cc1 | 4.5µM* | 0% | u | 11% | -15%[38.3 µM]
CCOC(=O)CCCCC(=O)c1[nH]c(=O)[nH]c1CSc1nnc2c3ccccc3n(C(C)C)c2n1 | u | -3% | 13µM* | -13% | 5%
O=C(O)CN1C(=O)/C(=C/c2ccsc2)SC1=S | x | -1% | -11% | -11%[46 µM] | 6%
O=C(O)/C=C\C(=O)Nc1ccc2c(c1)-c1ccccc1C2 | -13% | 0%[7.66 µM] | -9%[13.5 µM] | x | -14%
CSc1nc(=O)c2c(n1C)NC(=O)CC2c1cc(F)cc(F)c1 (stereo not drawn) | x | x | x | 6%[46 µM] | x
CCOc1ccc(C(=O)Nc2ccc(S(=O)(=O)N3CCCCC3c3cccnc3)cc2)cc1 (stereo not drawn) | x | x | x | 5%[46 µM] | x
Cc1ccc(CCNC(=O)c2sc3ncccc3c2-n2cccc2)cc1 | x | x | x | 6%[46 µM] | x
COc1ccc(-n2c(=O)c(-c3ccc(Cl)cc3)nc3cnc(N(C)C)nc32)cc1 | x | x | u | -1% | 2.8µM*
CN(C)S(=O)(=O)c1cccc(NC(=O)COC(=O)c2cc(=O)c3ccccc3o2)c1 | x | x | -5% | u | x
Cc1ccc(NC(=O)c2noc(C(C)C)c2[N+](=O)[O-])cc1 | x | -1% | 10µM* | 15%[46 µM] | 8%
CCCn1c2c(c(O)c(C(=O)NC)c1=O)CCCC2 | -17% | 0% | -11% | -5% | -1%
CC(=O)c1ccc(N2CCN(C(=O)c3ccco3)CC2)c(F)c1 | 16µM* | 2% | 3.5µM* | 8% | 2%[38.3 µM]
Cc1ccc2oc(-c3cccc(NC(=O)/C=C/c4cccc([N+](=O)[O-])c4)c3C)nc2c1 | -14% | -5% | u | -12% | -7%
CC(C)NS(=O)(=O)c1ccc(CCC(=O)Nc2ccc3c(c2)OCO3)cc1 | -12% | -1% | 0.4µM* | -12% | 21%[38.3 µM]
Cc1cc(C(=O)Nc2ccc(OCc3ccccc3)cc2)c(C)o1 | x | 11µM* | u | x | 10%
Cc1ccc([N+](=O)[O-])cc1-c1ccc(/C=C(\C#N)c2[nH]nc(N)c2C#N)o1 | 2.2µM* | 1% | -7% | u | 5%
COCC(=O)Nc1nc(-c2ccc([N+](=O)[O-])cc2)cs1 | x | 0% | 1% | x | -2%
CN(CCc1ccccn1)C(=O)Nc1ccc(Cl)cc1 | -4% | -1% | -1% | 4% | -12%[38.3 µM]
COc1ccc(Cc2ccc3[nH]c(=O)cc(C)c3c2)cc1S(=O)(=O)O | -7% | -2%[7.66 µM] | 1%[13.5 µM] | x | -14%
COc1cc2c(cc1OC)[C@H](C)N(CC1C(=O)O[C@@H]3C[C@@]4(C)CCC[C@H](C)[C@@]45OC5[C@H]13)CC2 (stereo partly drawn) | -2% | 2% | -3% | x | 19%
SMILES | HPGD block | Luc counter | ALDH1A1 inh | Lamin A splicing | IMPase Li inh
CCOC(=O)c1sc(N/N=C/c2ccccc2)nc1C | 14µM* | -3% | 8.9µM* | u | 3%
Cc1ccc(-n2ncc(C(=O)N3CCN(c4ccccc4F)CC3)c2C2CCN(C(=O)OC(C)(C)C)CC2)cc1C | x | x | x | -4%[46 µM] | x
CCCCC1CCC(C(=O)N2CCOCC2)CC1 (stereo not drawn) | 16µM* | -3% | 9% | 3% | 1%
Cc1nnc(NC(=O)C2c3ccccc3Oc3ccccc32)s1 | 22µM* | 2% | -14% | u | 17%
CC(C)NS(=O)(=O)c1ccc(OCC(=O)Nc2ccc3c(c2)OCO3)cc1 | x | -1% | u | x | -1%
Cc1ccc(S(=O)(=O)N[C@H]2COC(=O)C/C=C\[C@@H](C)[C@H](NS(=O)(=O)c3ccc(C)cc3)COC(=O)[C@H](C)NC(=O)C/C=C\[C@H]2C)cc1 | x | x | 3%[13.5 µM] | x | x
O=C(COc1ccc2ccccc2c1)NC1CC(=O)N(c2ccc(F)cc2)C1 (stereo not drawn) | x | x | x | -10%[46 µM] | x
CCOC(=O)c1cc(-c2ccccc2)sc1N | 11µM* | 0% | 11µM* | -5% | -1%
COc1ccccc1NC(=S)NNC(=O)c1ccncc1 | x | 1% | -1% | -5%[46 µM] | 12%
C=CCn1c(SCC(=O)Nc2cc3oc4ccccc4c3cc2OC)nnc1-c1cnccn1 | x | x | 28µM* | -1% | x
Nc1c(S(=O)(=O)O)cc(Nc2ccc(Nc3nc(Cl)nc(Nc4ccc(S(=O)(=O)O)cc4)n3)c(S(=O)(=O)O)c2)c2c1C(=O)c1ccccc1C2=O | 16µM* | u | -10% | u | 30%
COc1cc(/C=C(\C#N)C(=O)NCC2CCCO2)ccc1O (stereo not drawn) | -23% | -1% | u | u | 6%
NC(=S)Cc1nc(-c2ccccc2)cs1 | -17% | -5% | 3.2µM* | u | -5%
CSc1ccccc1-c1nnc(-c2ccc(Cl)cc2Cl)o1 | u | -13% | u | 17% | u
CC/C(=N\NC(=O)c1cccnc1)c1ccc2c(c1)OCCO2 | x | 0% | 2% | 6%[46 µM] | -5%
Cc1ccc(N2CN(CCc3ccccc3)CNC2=S)cc1 | x | x | 2% | x | x
NNC(=O)c1cnn(-c2ccccc2)c1-n1cccc1 | x | -1% | 0.71µM* | u | -7%
CC(=O)N1C2(C=CC1(C)C(=O)NCc1ccc(C)o1)CCCCC2 (stereo not drawn) | -10% | -4% | 22µM* | x | 2%
O=c1[nH]sc2ccccc12 | x | 0% | u | u | 26%
COc1ccccc1CNC(=O)N/C=C/c1ccc(Cl)cc1 | x | -4% | 25µM* | 2%[9.22 µM] | -2%
COc1ccc(NC(=S)N(Cc2ccc(N(C)C)cc2)Cc2ccco2)cc1 | -25% | -5% | 11µM* | u | 8%
COc1ccc2nc(SCC(=O)N3CCN(c4ccc(F)cc4)CC3)c(C#N)cc2c1 | -6% | 8% | 7.9µM* | -3% | 9%

Bioassay records: PubChem BioAssay, National Center for Advancing Translational Sciences (NCATS)
